Assay results as given in the supplement of paper PMC10849652.
About 8,800 targets were measured; listed, in parts, are those with a hit and a random draw of the rest. About 0.5% of all pairs of compound and target were hits. Unmarked numbers belong to inactive results.

Columns and labels:
Assay in all cases: log2 fold change, soluble protein after heating vs DMSO (PISA); higher = thermal stabilisation; K562 lysate, 10 uM; active = over 0.2 and 3.5 SD of the protein, either way, in both replicates (recomputed)
nilotinib = compound: Cc1cn(-c2cc(NC(=O)c3ccc(C)c(Nc4nccc(-c5cccnc5)n4)c3)cc(C(F)(F)F)c2)cn1 [nilotinib]
Outline: (§1)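 K562 pellets were dounce-homogenised in PBS pH 7.4 containing 1 mM MgCl2, and the crude extract, at 1 mg/mL protein, was exposed to 10 μM compound for 30 min. Aliquots were heated for 3 min across 48°C-58°C, pooled, brought to 0.5% NP-40 at 4°C and spun at 21,000xg for 90 min, with the supernatant taken as soluble protein. TMTpro 16plex LC-MS/MS with equalised channel sums quantified that protein. Values are log-two fold changes in thermal stability relative to solvent controls, taken from duplicates.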

[1] = compound: Cc1nc(Nc2n[nH]c3c2CN(C(=O)N[C@H](CN(C)C)c2ccccc2)C3(C)C)c2sccc2n1
Outline: as §1

dasatinib = compound: Cc1nc(Nc2ncc(C(=O)Nc3c(C)cccc3Cl)s2)cc(N2CCN(CCO)CC2)n1 [dasatinib]
Outline: as §1

[2] = compound: Cc1ncc(-c2ccnc(Nc3ccc(S(C)(=O)=O)cc3)n2)n1C(C)C
Outline: as §1

[3] = compound: Cn1cc(-c2ccc3c(c2)CCN3C(=O)Cc2cccc(C(F)(F)F)c2)c2c(N)ncnc21
Outline: as §1

quisinostat = compound: Cn1cc(CNCC2CCN(c3ncc(C(=O)NO)cn3)CC2)c2ccccc21 [quisinostat]
Outline: as §1

tipifarnib = compound: Cn1cncc1[C@@](N)(c1ccc(Cl)cc1)c1ccc2c(c1)c(-c1cccc(Cl)c1)cc(=O)n2C [tipifarnib]
Outline: as §1

[4] = compound: NC(=O)Nc1cc(-c2cccc(F)c2)sc1C(=O)N[C@H]1CCCNC1
Outline: as §1

[5] = compound: NC(=O)c1cnc(N[C@@H]2CCCC[C@@H]2N)nc1Nc1cccc(-n2nccn2)c1
Outline: as §1

[6] = compound: NC1(c2ccc(-c3nc4ccn5c(=O)[nH]nc5c4cc3-c3ccccc3)cc2)CCC1
Outline: as §1

Sequence of UniProt P78406 (P78406 whole entry, looked up): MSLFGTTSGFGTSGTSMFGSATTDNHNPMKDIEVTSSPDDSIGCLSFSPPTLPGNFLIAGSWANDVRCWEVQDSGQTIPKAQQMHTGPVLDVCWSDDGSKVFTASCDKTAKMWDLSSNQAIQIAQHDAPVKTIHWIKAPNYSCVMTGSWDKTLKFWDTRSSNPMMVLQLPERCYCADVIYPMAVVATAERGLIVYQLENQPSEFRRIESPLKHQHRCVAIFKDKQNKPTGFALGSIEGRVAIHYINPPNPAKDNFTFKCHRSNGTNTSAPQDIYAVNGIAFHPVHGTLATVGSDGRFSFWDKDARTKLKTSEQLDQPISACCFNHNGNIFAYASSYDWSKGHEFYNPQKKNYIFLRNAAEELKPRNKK
Sequence of UniProt Q7L523 (Q7L523 whole entry, looked up): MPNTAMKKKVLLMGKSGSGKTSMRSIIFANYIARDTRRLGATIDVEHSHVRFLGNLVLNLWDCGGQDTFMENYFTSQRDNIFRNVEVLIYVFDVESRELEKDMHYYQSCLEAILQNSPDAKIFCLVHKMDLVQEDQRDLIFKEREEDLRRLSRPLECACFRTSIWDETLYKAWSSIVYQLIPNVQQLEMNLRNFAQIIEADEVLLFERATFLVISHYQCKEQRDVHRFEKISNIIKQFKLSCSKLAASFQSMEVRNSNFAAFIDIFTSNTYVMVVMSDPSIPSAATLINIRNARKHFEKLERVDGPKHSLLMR
Sequence of UniProt Q8WWV3 (Q8WWV3 whole entry, looked up): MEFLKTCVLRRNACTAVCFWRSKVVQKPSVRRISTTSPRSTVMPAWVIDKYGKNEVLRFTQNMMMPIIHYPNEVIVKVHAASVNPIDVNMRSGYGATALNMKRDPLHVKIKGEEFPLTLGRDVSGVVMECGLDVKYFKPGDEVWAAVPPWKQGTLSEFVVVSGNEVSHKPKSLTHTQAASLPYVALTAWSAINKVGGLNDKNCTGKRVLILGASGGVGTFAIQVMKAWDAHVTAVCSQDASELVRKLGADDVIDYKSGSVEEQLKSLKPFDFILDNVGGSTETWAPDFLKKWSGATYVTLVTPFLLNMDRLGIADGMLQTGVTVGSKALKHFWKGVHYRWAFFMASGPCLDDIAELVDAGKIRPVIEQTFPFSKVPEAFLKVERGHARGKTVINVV
Sequence of UniProt O75582 (O75582 whole entry, looked up): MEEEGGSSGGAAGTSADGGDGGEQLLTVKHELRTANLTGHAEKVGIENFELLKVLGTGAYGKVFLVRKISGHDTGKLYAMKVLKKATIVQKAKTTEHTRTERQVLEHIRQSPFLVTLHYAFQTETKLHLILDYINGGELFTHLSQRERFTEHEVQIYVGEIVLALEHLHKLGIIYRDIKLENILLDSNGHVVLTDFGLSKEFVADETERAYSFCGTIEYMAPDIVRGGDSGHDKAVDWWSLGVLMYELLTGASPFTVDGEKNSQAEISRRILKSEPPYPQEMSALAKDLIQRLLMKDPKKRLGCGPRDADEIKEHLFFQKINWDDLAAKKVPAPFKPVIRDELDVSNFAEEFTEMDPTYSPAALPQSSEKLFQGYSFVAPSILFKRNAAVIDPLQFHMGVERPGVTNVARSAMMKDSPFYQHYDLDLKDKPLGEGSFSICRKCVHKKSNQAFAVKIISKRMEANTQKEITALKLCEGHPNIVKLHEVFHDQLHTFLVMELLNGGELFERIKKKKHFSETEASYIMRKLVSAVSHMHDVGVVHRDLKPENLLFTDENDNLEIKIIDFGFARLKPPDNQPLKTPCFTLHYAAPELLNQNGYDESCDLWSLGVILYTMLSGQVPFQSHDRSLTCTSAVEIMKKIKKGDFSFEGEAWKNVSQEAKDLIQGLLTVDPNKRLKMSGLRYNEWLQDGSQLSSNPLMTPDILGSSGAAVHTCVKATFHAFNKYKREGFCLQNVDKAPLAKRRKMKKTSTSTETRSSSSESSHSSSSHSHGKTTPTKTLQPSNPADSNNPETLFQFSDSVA
Sequence of UniProt Q9BWH6 (Q9BWH6 whole entry, looked up): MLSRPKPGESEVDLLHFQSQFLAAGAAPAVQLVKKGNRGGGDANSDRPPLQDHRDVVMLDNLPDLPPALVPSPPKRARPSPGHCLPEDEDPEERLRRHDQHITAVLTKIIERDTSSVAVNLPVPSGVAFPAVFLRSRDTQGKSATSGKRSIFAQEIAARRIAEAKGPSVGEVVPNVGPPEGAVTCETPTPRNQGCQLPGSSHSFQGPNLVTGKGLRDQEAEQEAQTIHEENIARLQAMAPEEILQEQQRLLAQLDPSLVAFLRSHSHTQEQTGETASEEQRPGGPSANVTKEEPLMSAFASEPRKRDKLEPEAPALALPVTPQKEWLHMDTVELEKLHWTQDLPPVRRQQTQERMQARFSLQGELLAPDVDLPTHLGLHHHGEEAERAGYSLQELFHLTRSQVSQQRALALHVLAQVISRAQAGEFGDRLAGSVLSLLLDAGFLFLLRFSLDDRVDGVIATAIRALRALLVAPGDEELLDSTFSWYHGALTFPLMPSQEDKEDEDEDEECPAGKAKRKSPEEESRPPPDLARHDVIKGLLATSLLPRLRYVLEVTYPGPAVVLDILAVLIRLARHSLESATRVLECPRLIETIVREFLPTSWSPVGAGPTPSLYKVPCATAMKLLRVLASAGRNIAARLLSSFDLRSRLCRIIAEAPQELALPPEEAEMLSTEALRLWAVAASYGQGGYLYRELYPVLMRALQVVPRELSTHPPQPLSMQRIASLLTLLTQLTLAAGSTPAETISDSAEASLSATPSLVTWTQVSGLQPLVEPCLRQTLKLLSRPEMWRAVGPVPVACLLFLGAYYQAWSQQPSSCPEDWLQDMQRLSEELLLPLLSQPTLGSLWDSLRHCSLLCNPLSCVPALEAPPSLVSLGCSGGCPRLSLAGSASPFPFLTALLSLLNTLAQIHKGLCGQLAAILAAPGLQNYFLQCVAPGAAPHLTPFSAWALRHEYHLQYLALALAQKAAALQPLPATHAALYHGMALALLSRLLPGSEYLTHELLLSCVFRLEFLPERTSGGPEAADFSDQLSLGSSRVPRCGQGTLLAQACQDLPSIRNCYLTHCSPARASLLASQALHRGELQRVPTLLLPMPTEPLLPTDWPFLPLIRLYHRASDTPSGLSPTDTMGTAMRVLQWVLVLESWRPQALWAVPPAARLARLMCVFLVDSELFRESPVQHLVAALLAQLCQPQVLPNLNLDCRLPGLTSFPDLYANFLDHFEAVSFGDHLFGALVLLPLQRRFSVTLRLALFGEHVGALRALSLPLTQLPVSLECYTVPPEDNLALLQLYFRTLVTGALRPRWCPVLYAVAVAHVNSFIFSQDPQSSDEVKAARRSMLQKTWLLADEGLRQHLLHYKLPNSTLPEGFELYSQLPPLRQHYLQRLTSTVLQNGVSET
Sequence of UniProt Q9UKL0 (Q9UKL0 whole entry, looked up): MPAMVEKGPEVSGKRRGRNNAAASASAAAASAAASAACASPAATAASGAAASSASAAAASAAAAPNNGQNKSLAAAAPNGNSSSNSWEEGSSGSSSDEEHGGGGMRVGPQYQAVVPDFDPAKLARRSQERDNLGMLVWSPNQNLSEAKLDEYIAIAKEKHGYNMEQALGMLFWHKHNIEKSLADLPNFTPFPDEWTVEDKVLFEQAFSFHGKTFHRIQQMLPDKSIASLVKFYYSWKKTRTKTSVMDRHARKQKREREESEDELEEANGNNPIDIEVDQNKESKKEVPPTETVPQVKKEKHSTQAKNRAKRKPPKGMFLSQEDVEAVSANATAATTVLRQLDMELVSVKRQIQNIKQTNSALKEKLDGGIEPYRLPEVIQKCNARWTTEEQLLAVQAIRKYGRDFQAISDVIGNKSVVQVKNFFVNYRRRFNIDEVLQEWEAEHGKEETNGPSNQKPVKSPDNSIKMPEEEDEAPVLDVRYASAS
Sequence of UniProt Q00765 (Q00765 whole entry, looked up): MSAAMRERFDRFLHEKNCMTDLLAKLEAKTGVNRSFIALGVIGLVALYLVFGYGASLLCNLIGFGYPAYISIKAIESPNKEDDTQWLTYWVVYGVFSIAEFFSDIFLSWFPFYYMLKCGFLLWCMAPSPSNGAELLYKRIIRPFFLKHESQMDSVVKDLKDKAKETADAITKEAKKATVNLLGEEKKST
Sequence of UniProt Q6UVJ0 (Q6UVJ0 whole entry, looked up): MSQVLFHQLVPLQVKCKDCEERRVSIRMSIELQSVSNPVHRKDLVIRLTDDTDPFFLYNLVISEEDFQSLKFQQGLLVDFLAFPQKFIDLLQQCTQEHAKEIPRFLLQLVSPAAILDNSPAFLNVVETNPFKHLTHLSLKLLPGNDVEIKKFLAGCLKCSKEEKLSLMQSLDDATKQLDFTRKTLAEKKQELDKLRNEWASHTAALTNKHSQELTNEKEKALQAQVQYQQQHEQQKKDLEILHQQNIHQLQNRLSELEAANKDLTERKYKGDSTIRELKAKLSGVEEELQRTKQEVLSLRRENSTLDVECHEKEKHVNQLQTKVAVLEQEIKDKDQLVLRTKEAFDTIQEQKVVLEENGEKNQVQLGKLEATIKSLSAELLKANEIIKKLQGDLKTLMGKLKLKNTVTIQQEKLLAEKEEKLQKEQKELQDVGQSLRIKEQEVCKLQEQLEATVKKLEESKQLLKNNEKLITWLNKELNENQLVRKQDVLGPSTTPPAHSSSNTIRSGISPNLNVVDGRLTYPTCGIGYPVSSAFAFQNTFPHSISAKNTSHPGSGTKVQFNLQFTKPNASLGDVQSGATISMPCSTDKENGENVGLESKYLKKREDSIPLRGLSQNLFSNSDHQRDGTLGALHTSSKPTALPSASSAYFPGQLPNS
Sequence of UniProt P51159 (P51159 whole entry, looked up): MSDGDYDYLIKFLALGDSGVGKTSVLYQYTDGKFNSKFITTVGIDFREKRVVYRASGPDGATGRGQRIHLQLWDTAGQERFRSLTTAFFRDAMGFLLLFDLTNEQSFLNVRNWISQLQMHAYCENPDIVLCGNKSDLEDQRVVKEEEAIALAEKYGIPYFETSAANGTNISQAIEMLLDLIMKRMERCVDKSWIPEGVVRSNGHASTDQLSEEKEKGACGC

Row | Target | log2 fold change (nilotinib) | log2 fold change [1] | log2 fold change (dasatinib) | log2 fold change [2] | log2 fold change [3] | log2 fold change (quisinostat) | log2 fold change (tipifarnib) | log2 fold change [4] | log2 fold change [5] | log2 fold change [6]
1 | REEP5 (UniProt Q00765) | 0.107 | -0.011 | 0.056 | 0.003 | -0.012 | 0.005 | 0.026 | -0.024 | 0 | -0.023
2 | SAMHD1 (UniProt Q9Y3Z3) | -0.006 | 0.008 | -0.026 | 0.013 | 0.066 | -0.02 | 0.03 | 0.054 | 0.046 | 0.004
3 | RAE1 (UniProt P78406) | -0.093 | 0.042 | 0.002 | 0.012 | 0.033 | 0.038 | -0.053 | 0.026 | 0.024 | 0.015
4 | RAD50 isoform 2 (UniProt Q92878) | -0.004 | 0.016 | -0.042 | -0.003 | 0.026 | -0.031 | -0.02 | 0.016 | 0.005 | 0.001
5 | RTN4IP1 (UniProt Q8WWV3) | -0.056 | -0.34 (active) | -0.046 | -0.259 | 0.028 | -0.033 | 0.245 | -0.055 | -0.012 | 0.148
6 | SATB2 (UniProt Q9UPW6) | -0.08 | -0.02 | 0.041 | -0.005 | 0.013 | -0.06 | 0.009 | 0.018 | 0.031 | 0
7 | RASA3 (UniProt Q14644) | 0.065 | -0.014 | -0.144 | 0.039 | 0.109 | 0.062 | 0.009 | 0.011 | 0.012 | 0.089
8 | RNF213, A0A0A0MTC1 | 0.015 | -0.016 | -0.027 | -0.019 | 0.035 | -0.033 | 0.001 | 0.071 | 0.015 | -0.016
9 | RCOR1 (UniProt Q9UKL0) | -0.024 | -0.006 | -0.054 | 0.009 | 0.003 | 0.015 | -0.022 | 0.043 | -0.015 | 0.099
10 | RAP1GAP isoform 4 (UniProt P47736) | -0.002 | -0.015 | 0 | 0.017 | 0.028 | -0.046 | -0.013 | 0.029 | -0.021 | -0.034
11 | RXRA (UniProt P19793) | 0.164 | -0.053 | -0.112 | 0.119 | -0.024 | -0.028 | 0.011 | 0.027 | 0.024 | -0.014
12 | RFC3 (UniProt P40938) | 0 | -0.05 | -0.036 | 0.034 | 0.021 | -0.081 | 0.002 | 0.094 | 0.01 | -0.006
13 | QTRT2 isoform 4 (UniProt Q9H974) | -0.001 | -0.024 | 0.005 | -0.024 | -0.051 | -0.059 | 0.022 | 0.022 | 0.004 | 0.021
14 | RPS9 (UniProt P46781) | 0.001 | -0.023 | 0.067 | -0.039 | 0.023 | 0.141 | 0.022 | -0.037 | -0.015 | 0.039
15 | SASS6 (UniProt Q6UVJ0) | -0.032 | 0.01 | -0.083 | 0.017 | 0.008 | -0.045 | -0.03 | 0.03 | 0.044 | 0.003
16 | RASA2 (UniProt Q15283) | -0.049 | -0.037 | -0.015 | 0.063 | 0 | -0.071 | 0.018 | -0.011 | 0.042 | -0.031
17 | RPS6KA5 (UniProt O75582) | -0.037 | 0.004 | -0.006 | -0.079 | 0.065 | 0.062 | 0.042 | 0.073 | -0.086 | -0.127
18 | RBM5 (UniProt P52756) | 0.146 | -0.085 | 0.073 | 0.028 | -0.003 | 0.027 | -0.015 | 0.009 | 0.114 | 0.185
19 | SCML2 (UniProt Q9UQR0) | 0.042 | 0.004 | -0.014 | -0.06 | 0.027 | 0.007 | 0.065 | 0.048 | 0.012 | -0.022
20 | RAB27A (UniProt P51159) | -0.018 | 0.02 | 0.022 | -0.059 | 0.003 | 0.037 | 0.038 | -0.024 | 0.014 | 0.021
21 | RCOR3 isoform 3 (UniProt Q9P2K3) | -0.016 | -0.028 | -0.052 | 0.038 | 0.01 | 0.022 | 0.011 | 0.03 | 0.029 | 0.014
22 | SCAF1 (UniProt Q9H7N4) | -0.053 | 0.115 | -0.018 | -0.13 | -0.042 | -0.019 | -0.06 | -0.028 | -0.014 | 0.1
23 | RABL3 (UniProt Q5HYI8) | 0.049 | -0.03 | -0.077 | -0.051 | 0.01 | -0.056 | 0.08 | 0.084 | -0.003 | 0.267
24 | RPAP1 (UniProt Q9BWH6) | -0.002 | 0.014 | -0.027 | -0.01 | 0.032 | -0.02 | -0.01 | 0.013 | 0.029 | 0.004
25 | RELN (UniProt P78509) | -0.086 | -0.039 | -0.005 | -0.047 | 0.002 | -0.005 | -0.032 | 0.042 | -0.101 | 0.013
26 | RRAGA (UniProt Q7L523) | -0.144 | 0.032 | -0.025 | -0.065 | 0.024 | -0.045 | 0.109 | 0.082 | 0.033 | -0.04
27 | RAB3IL1 (UniProt Q8TBN0) | -0.025 | -0.026 | -0.048 | 0.041 | 0.017 | -0.002 | 0.037 | 0.004 | 0.017 | 0.033
